# Arbovirus anti = blocks arbovirus infection | arbovirus infection cell-based antiviral screen | inhibition, % at 10 µM | actives 0.37% (n = 200,000) | AID 1251; in the data active means inhibition above about 30%
# Bim-Mcl-1 = disrupts Bim peptide binding to human Mcl-1; Q07820; Bead-based flow cytometry, Bim peptide-Mcl-1 binding; inhibition, % at 10 µM; actives 0.1% (n = 190,000); AID 1009; in the data active means inhibition above about 40%;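 further: 0% = no compound tracer wells and 100% = peptide blocker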
# Target sequence (Q07820 whole entry, looked up): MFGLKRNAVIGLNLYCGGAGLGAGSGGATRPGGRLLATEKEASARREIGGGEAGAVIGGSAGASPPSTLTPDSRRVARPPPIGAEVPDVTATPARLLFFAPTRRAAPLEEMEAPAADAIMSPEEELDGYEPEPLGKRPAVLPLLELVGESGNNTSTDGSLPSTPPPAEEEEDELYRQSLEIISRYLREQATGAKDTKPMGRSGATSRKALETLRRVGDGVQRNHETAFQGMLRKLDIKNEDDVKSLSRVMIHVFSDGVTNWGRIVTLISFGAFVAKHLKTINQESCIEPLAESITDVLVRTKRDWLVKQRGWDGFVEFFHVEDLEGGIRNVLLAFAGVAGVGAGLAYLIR
# Mcl1-Bid inh = disrupts binding of human Mcl-1 to Bid peptide | AID 1021 | actives 0.97% (n = 220,000) | Q07820 | inhibition, % at 21.7 µM | TR-FRET Mcl-1/Bid-Dy647 peptide binding, 1536-well;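 active means compounds that cut the binding signal by more than half at the single screening dose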;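 further: His-tagged Mcl-1 with europium anti-His antibody binding Bid BH3 peptide; 0% = Mcl-1 plus peptide wells and 100% = peptide-only wells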
# 14-3-3 Bad PPI = disrupts binding of bovine 14-3-3 zeta to phospho-Bad peptide; P63103; TR-FRET 14-3-3zeta/Dy647-pBad peptide displacement, 1 h; inhibition, % at 21.7 µM; actives 0.71% (n = 220,000); AID 781;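 active means inhibition above about 70%, limit read from the data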;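 further: 0% = full 14-3-3 plus peptide FRET controls and 100% = background without 14-3-3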
# Mcl1 Noxa PPI = Mcl-1/Noxa interaction inhibition; actives 1.5% (n = 220,000); AID 1022; TR-FRET Mcl-1/Noxa peptide binding, 2 h; inhibition, % at 21.7 µM; Q07820;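 active means compounds that cut the protein-peptide binding signal by more than 50% relative to plate controls in a single-dose test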;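 further: His-tagged Mcl-1 with rhodamine Noxa BH3 peptide and terbium anti-His antibody; 0% = Mcl-1 plus Noxa peptide wells and 100% = peptide-only wells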
# The depositor's hits bear a star; · = not tested or not shown; [ ] = remark or other dose. A selection: hits, their analogues and other compounds. The true share with any hit is near 3%.
SMILES,Arbovirus anti,Bim-Mcl-1,Mcl1-Bid inh,14-3-3 Bad PPI,Mcl1 Noxa PPI
Cc1ccc(NC(=S)NNC(=O)c2ccc(N3CCOCC3)c([N+](=O)[O-])c2)cc1C,-4,-4,-50,-11,-23
O=C(N/N=C/C=C\c1ccco1)c1ccccn1,·,·,-37,2,-5
Cc1cc(C(=O)COC(=O)c2cc(O)c3ccccc3c2O)c(C)n1CC1CCCO1 (centres undefined),0,0,37,73*,99*
NS(=O)(=O)c1ccc(-c2ccc(/C=C3\C(=O)Nc4cc(Cl)ccc43)o2)cc1,-7,7,11,75*,63*
CCOC(=O)/C(C#N)=C/c1cn(CCOc2ccc(OC)cc2)c2ccccc12,8,-5,9,-8,1
Cn1c(-c2ccc(F)cc2)cnc1NCc1ccccc1,-2,0,-6,54,9
Cc1[nH]n(C(N)=S)c(=O)c1N=Nc1ccc2ccccc2c1,-6,2,-123,-28,-17
NC(=NCc1ccc2c(c1)OCO2)NC(=O)c1ccccc1,4,-1,7,77*,9
CCCCC(c1nnnn1Cc1ccco1)N1CCN(C(=O)c2ccco2)CC1 (centres undefined),11,0,2,85*,17
COc1cccc(/C=C/C(=O)OCC(=O)Nc2cccc(S(=O)(=O)N(C)C)c2)c1,1,0,-30,95*,17
Cc1nc(C)n(CC(O)COc2ccc3c(c2)CCC3)n1 (centres undefined),10,-4,92*,11,4
C1=CC2CC1CC2CN1CCN(Cc2ccccc2)CC1 (centres undefined),-4,5,61*,46,-6
COc1ccc(NC(=O)CN2CCOCC2)cc1,5,-3,71*,73*,-3
Cc1ccc(C(=O)Oc2ccc(-c3nccc(-c4ccccn4)n3)cc2)cc1,-4,-3,55*,15,-53
CC1CCCN(c2nc(NCc3ccco3)nc(N)c2[N+](=O)[O-])C1 (centres undefined),15,-23,-11,-11,-9
CC(C)c1ccc(S(=O)(=O)/N=C2/C=C(Sc3ncn[nH]3)C(=O)c3ccccc32)cc1,-37,27,49,79*[fluorescence artefact?],105*
CCN1CCN(CCNC(=O)c2ccc(/C=C3\Sc4ccccc4N(Cc4ccccc4F)C3=O)cc2)CC1,-39,-2,-9,59,18
CCN=C1S/C(=C\c2cn(C(C)=O)nc2-c2ccccc2)C(=O)N1CC,-14,-7,1,-2,2
O=[N+]([O-])c1ccc(/C=N/n2cnc3ccccc32)s1,-36,0,-8,5,10
O=C(/C=C/c1ccc(Cl)c([N+](=O)[O-])c1)Nc1ccc(NC(=O)c2ccco2)cc1,-3,-9,40,13,47
N#C/C(=C(/O)COC(=O)CCc1ccc(S(=O)(=O)N2CCOCC2)cc1)c1nc2ccccc2[nH]1,-51,3,-24,-7,62*
Nc1nc(SCc2ccc([N+](=O)[O-])cc2)nc2nc3c(cc12)CCCC3,-5,2,79*,13,5
COc1ccc(CNC(=O)Cn2nnc3ccccc3c2=O)cc1,·,·,-9,-2,-4
COc1cccc2c1C(=O)c1c(O)c3c(c(O)c1C2=O)C[C@@](O)(C(=O)CO)C[C@@H]3O[C@H]1C[C@H](N)[C@H](O)[C@H](C)O1,-27,34,10,96*[fluorescence artefact?],60*
COc1ccc2nc(SCC(=O)Nc3ccc4sc(C)nc4c3)c(C#N)cc2c1,-12,0,13,-16,-80
SMILES,Arbovirus anti,Bim-Mcl-1,Mcl1-Bid inh,14-3-3 Bad PPI,Mcl1 Noxa PPI
O=S(=O)(c1cccs1)N1CCN(c2ccnc3cc(Cl)ccc23)CC1,·,·,-12,0,-8
COc1ccc(/C=N/NS(=O)(=O)c2ccccc2)cc1OC(=O)c1ccc(C)cc1,-5,0,86*,-5,23
Cc1cccc(Nc2c3c(nc4ccccc24)CCC3)c1,·,·,0,0,27
CCCOc1ccc(C(=O)NCC(c2ccco2)N(C)C)cc1OC (centres undefined),-1,-5,95*,-11,-11
CN(C)C=Nc1c(Br)cc(Br)c2nonc12,-5,-5,-32,6,60*
c1ccc2oc(-c3csc(NCC4CCCO4)n3)cc2c1 (centres undefined),4,0,-44,-8,9
Cc1ccc(S(=O)(=O)N(CC(=O)N/N=C/c2cccc(Cl)c2)c2cccc3cccnc23)cc1,-7,-1,86*,1,-18
CC1CN(C(=O)c2ccc(COc3ccccc3Br)o2)CC(C)O1 (centres undefined),-2,-1,-6,1,4
CCSc1ncc(Cl)c(C(=O)Nc2sc3c(c2C(=O)NCc2cccnc2)CCCC3)n1,-6,44*,59*,58,27

# High-throughput results from PubChem BioAssay.
